These results are taken from ChEMBL document CHEMBL3988442, “University of Dundee, Small-Polar-MMV Screening Library” (2021).

Molecules are shown by their SMILES. For some of these results: Potency and affinity values are given separately.

Holding throughout (design): scale not given: direction of the effect not stated beside the values
The target in experiment [1] is Protein translocase subunit SecA (Escherichia coli (strain K12)) (UniProt P10408). In words: Assay to Identify E. coli SecA ATPase Inhibitors. Type of experiment: functional. The note with it: 30 µM.
Protein translocase subunit SecA (Escherichia coli (strain K12)), sequence (P10408 whole entry): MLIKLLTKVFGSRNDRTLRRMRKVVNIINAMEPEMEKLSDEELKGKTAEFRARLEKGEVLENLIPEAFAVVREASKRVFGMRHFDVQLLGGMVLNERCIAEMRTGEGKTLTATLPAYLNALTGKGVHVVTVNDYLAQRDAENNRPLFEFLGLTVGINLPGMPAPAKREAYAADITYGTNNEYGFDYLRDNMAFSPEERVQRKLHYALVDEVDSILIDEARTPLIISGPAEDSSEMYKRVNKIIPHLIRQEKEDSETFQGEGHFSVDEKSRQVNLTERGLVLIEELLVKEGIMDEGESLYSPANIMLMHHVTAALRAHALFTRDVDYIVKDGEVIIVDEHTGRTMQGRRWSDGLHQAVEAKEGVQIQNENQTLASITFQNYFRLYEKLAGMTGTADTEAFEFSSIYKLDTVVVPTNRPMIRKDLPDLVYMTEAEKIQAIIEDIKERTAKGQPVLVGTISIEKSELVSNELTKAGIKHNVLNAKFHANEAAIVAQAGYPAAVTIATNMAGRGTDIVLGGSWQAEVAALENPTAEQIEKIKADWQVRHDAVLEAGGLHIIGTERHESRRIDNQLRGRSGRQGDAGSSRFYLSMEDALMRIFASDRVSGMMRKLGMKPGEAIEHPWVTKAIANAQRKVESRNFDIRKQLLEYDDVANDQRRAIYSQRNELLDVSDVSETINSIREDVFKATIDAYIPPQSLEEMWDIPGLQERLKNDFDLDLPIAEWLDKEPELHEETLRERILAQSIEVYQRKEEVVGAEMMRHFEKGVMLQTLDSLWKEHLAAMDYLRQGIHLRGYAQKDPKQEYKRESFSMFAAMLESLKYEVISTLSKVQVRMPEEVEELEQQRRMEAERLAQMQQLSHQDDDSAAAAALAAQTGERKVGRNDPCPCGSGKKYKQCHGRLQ
Experiment [2] addresses T1, Ubiquitin-activating enzyme e1, putative (Leishmania donovani (strain BPK282A1)) (UniProt E9BSI1).
T1 sequence (whole entry): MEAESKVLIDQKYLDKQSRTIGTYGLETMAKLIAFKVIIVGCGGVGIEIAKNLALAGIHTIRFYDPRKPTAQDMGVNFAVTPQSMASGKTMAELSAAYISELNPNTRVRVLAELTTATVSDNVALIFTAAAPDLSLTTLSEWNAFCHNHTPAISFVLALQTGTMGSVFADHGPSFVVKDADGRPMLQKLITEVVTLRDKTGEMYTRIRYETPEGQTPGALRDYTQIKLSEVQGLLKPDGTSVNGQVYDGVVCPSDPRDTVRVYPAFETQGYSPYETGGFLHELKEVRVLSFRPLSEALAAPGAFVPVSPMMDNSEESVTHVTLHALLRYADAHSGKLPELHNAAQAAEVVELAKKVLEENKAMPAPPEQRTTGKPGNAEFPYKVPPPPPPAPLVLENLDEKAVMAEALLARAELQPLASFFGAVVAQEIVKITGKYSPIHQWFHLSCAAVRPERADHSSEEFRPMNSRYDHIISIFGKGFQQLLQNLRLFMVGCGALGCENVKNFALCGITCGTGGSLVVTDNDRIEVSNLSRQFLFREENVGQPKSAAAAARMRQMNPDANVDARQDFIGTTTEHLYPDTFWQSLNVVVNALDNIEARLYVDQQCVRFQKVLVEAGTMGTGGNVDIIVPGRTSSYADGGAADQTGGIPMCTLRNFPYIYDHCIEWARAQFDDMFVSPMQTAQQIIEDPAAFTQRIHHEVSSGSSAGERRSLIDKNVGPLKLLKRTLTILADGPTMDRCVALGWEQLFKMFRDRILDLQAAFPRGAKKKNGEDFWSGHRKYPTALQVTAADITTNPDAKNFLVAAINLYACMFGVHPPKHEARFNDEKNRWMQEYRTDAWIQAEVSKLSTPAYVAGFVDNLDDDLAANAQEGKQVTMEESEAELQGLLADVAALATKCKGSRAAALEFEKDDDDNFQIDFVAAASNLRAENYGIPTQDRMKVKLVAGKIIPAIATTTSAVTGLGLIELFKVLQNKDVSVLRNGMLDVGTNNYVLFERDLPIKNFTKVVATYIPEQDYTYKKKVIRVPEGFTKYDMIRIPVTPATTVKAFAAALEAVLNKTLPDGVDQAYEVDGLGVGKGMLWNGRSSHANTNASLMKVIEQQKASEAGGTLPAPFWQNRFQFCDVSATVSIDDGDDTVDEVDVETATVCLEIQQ
In words: Leishmania donovani Ubiquitin Activating Enzyme (LdE1). The settings on record: 30 µM. Type of experiment: functional.

Experiment [3] has as its target AMP-activated protein kinase, AMPK (Homo sapiens) (UniProt P54646+O43741+P54619+Q9UGJ0+Q9Y478+Q13131+Q9UGI9). The experiment is described as follows: AMP-dependent Kinase enzyme assay. An in vitro enzyme assay that detects ADP turnover that is directly proportional to AMPK activity. This uses naive AMPK that is activated during the assay with MK-8722. Type of experiment: functional. The settings on record: 30 µM.

Experiment [4] concerns the target Sialic acid-binding Ig-like lectin 9 (Homo sapiens) (UniProt Q9Y336). In words: Hs-Siglec9 ALPHAscreen SOP 20170721. The note with it: 10 µM.
In another experiment the test system is Trypanosoma cruzi. The experiment is described as follows: Trypanosoma cruzi phosphomannomutase and mannose-1-phosphate guanylyltransferase assay. The format is functional. The note with it: 10 µM.
Experiment [5] addresses T2, Arginase-2, mitochondrial (Homo sapiens) (UniProt P78540).
T2 sequence (whole entry): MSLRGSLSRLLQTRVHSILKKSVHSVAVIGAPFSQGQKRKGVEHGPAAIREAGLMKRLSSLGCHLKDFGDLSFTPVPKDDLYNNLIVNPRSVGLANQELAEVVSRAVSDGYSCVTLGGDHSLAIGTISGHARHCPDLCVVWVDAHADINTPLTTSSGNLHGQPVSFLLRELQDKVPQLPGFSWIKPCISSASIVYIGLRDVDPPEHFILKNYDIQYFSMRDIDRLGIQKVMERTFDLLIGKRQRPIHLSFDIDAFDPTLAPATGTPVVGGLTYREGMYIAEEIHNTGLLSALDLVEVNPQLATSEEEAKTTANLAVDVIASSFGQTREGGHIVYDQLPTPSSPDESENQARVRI
The experiment is described as follows: in vitro enzyme assay to detect the production of urea directly proportional to the activity of Arginase II. Also: in the data most compounds retested in dose-response had high values. The note with it: 33.3 µM. The format is functional.

Experiment [6] concerns the target T3, Proteasome subunit beta (Trypanosoma cruzi) (UniProt O96673).
T3 sequence (whole entry): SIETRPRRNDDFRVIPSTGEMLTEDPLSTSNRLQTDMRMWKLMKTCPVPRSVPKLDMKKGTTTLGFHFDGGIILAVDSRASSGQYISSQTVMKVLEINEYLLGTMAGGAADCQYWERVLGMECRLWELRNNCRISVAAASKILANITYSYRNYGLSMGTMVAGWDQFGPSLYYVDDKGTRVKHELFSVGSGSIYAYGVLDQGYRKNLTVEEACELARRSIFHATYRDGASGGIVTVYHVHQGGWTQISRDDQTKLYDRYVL
The experiment is described as follows: Trypanosoma cruzi proteasome chymotrypsin-like activity (TcProtChymo) assay. Also: in the data most compounds retested in dose-response had high values. The settings on record: 9.37 µM. The format is functional.

The next experiment is filed under the species Homo sapiens. The experiment is described as follows: To identify inhibition of the IFN signalling (Jak-Stat) pathway via expression of an eGFP reporter gene under the control of an IFN-stimulated response element (ISRE) containing MxA promoter. The format is functional. The settings on record: 30 µM. Background: Reporter assays use an easily measured gene product as a stand-in for the process of interest.

Experiment [7] addresses T4, Tyrosyl-tRNA synthetase, putative (Trypanosoma cruzi (strain CL Brener)) (UniProt Q4DSP6).
T4 sequence (whole entry): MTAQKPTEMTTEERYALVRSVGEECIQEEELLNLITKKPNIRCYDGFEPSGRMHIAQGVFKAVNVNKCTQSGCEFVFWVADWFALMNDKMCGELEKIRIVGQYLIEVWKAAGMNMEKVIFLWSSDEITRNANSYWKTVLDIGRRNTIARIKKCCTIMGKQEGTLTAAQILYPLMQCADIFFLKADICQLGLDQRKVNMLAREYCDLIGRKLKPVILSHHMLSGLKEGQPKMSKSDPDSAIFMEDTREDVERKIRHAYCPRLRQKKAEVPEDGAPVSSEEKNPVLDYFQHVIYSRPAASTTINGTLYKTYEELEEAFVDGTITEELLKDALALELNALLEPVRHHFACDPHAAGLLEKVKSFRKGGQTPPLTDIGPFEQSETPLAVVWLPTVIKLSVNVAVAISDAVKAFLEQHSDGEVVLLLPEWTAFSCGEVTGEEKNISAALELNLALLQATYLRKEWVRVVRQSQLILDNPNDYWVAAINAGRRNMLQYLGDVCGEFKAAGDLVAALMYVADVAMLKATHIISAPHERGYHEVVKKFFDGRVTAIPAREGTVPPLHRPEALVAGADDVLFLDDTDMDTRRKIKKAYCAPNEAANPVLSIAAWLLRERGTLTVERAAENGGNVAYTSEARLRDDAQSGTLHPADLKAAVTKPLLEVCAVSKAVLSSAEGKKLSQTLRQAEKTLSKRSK
The experiment is described as follows: Trypanosoma cruzi tyrosyl tRNA synthetase (TcYRS) _High Tyrosine SOP. Also: in the data most compounds retested in dose-response had high values. Type of experiment: functional. The settings on record: 30 µM.

In experiment [8] the target is T4, Tyrosyl-tRNA synthetase, putative (Trypanosoma cruzi (strain CL Brener)). In words: Trypanosoma cruzi tyrosyl tRNA synthetase (TcYRS) SOP. The format is functional. The settings on record: 30 µM.
In experiment [9] the target is Chromo domain-containing protein 1 (Saccharomyces cerevisiae (strain ATCC 204508 / S288c) (Baker's yeast)) (UniProt P32657). The experiment is described as follows: ScCHD-1 Enzyme Inhibition Assay. Also: in the data most compounds retested in dose-response had high values. The settings on record: 30 µM. Type of experiment: functional.
Chromo domain-containing protein 1 (Saccharomyces cerevisiae (strain ATCC 204508 / S288c) (Baker's yeast)), sequence (P32657 whole entry, the tested form may be a part): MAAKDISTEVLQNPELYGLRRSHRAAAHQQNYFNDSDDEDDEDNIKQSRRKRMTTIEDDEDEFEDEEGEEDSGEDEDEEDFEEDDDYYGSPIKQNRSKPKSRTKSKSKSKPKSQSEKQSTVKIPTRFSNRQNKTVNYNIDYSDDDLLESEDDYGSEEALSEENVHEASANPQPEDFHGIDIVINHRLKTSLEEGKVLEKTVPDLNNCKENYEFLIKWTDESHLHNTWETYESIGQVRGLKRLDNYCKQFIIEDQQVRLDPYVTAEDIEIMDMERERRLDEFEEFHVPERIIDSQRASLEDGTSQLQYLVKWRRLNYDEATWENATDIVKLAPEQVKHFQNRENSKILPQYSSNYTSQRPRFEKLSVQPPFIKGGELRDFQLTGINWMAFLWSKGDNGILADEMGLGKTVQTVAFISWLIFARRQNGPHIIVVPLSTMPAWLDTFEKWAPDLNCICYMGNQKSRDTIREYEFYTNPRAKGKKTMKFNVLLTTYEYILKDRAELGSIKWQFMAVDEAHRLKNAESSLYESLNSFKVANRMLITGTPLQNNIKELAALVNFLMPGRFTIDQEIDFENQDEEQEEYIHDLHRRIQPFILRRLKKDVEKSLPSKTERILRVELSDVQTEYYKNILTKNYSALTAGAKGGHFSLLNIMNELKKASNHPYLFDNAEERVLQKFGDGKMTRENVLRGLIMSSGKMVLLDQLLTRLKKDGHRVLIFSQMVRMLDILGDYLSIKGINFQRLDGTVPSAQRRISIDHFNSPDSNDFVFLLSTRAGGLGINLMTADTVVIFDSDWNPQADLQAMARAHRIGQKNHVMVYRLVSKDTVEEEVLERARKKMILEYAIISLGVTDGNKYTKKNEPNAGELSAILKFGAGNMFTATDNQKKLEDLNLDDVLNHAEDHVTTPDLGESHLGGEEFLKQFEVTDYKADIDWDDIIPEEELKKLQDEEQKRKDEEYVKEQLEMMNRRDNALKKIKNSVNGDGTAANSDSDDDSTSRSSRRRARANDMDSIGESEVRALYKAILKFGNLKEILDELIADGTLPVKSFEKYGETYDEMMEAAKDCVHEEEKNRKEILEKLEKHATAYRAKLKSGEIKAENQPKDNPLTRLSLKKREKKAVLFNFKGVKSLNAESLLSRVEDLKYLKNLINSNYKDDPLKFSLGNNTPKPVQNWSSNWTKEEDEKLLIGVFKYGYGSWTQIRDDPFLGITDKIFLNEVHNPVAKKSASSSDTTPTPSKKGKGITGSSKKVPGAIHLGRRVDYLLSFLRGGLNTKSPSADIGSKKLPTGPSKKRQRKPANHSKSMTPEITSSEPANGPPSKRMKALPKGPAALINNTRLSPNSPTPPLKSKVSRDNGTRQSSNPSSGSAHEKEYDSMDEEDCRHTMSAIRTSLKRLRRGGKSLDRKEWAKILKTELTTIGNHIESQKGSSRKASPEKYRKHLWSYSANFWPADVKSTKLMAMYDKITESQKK

Sialic acid-binding Ig-like lectin 9 (Homo sapiens), sequence (Q9Y336 whole entry): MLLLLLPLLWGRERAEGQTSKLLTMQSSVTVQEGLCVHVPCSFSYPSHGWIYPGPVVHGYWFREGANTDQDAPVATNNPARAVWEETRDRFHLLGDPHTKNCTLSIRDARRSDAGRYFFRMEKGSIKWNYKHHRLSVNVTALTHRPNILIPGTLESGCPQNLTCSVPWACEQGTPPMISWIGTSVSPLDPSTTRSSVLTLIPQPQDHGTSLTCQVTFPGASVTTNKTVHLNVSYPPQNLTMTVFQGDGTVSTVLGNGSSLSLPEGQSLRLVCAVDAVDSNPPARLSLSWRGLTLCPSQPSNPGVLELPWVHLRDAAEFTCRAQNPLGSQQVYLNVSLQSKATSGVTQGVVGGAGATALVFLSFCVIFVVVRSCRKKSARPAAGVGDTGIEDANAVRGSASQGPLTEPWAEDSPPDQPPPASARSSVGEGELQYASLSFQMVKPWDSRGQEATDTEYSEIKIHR

With `O=C(c1cc(C2CC2)[nH]n1)N1CCN(Cc2ccsc2)CC1`, the Percent Effect in experiment [1] is -5.68%; in [2] it was 21.6%; in [3], -3.2%; in experiment [4], 10.8%; with Trypanosoma cruzi, 10.7%; in experiment [5], 1.66%. Also, the Percent Effect was 14% in [6]; 9.93% in the experiment filed under Homo sapiens; 7.92% in experiment [7]; 23.2% in experiment [8]; -1.29% in [9].

In the case of `CCc1nc(CN2CCN(C(=O)COCc3ccccc3)CC2)no1`, the Percent Effect in experiment [1] was -6.48%; in experiment [2], 8.11%; in [3], -6.87%; in [4], 35%; in the experiment with Trypanosoma cruzi, 4.4%; in experiment [5], 25.1%. The Percent Effect was 10.7% in [6]; -6.99% in the experiment listed under Homo sapiens; 2.15% in experiment [7]; 8.64% in [8]; -11.6% in [9].

As for `COc1ccc(C2CCCN2C(=O)c2csc(NC(C)=O)n2)cc1` (stereo unspecified), the Percent Effect was -5.5% in experiment [1]; 18.2% in [2]; 41.8% in [3]; -5.49% in [4]; -3.37% in the experiment on Trypanosoma cruzi; 2.85% in experiment [5]. For the same compound, the Percent Effect in experiment [6] is 4.56%; in the experiment filed under Homo sapiens, 17.3%; in experiment [7], 6.8%; in experiment [8] it was 12.2%; in [9], -8.21%.

As to `Cc1nn(C)c2c(NCc3ccccc3F)nc(C3CC3)nc12`, the Percent Effect was -4.24% in [1]; 13% in [2]; 15.3% in [3]; 12.8% in [4]; 9.14% in the experiment with Trypanosoma cruzi; -63.5% in experiment [5]. In addition, the Percent Effect is 20.6% in experiment [6]; 38.1% in the experiment listed under Homo sapiens; -3.23% in experiment [7]; 13.6% in [8]; -3.61% in experiment [9].

As to `COc1ccc(C2=CCN(C(=O)CN(C)Cc3ccoc3)CC2)cc1`, the Percent Effect was -6.75% in experiment [1]; 7.59% in experiment [2]; -2.65% in experiment [3]; 5.81% in experiment [4]; 11.6% with Trypanosoma cruzi; -5.32% in [5]. Further, the Percent Effect in experiment [6] is 10.4%; in the experiment listed under Homo sapiens, 28.5%; in [7], 8.37%; in experiment [8], 21.5%; in experiment [9] it was -11.7%.

Take `COC(=O)CCC(=O)N1CCc2[nH]nc(-c3ccc(F)c(F)c3)c2C1`: the Percent Effect in [1] is -3.6%; in [2] it was 0%; in experiment [3], 8.72%; in experiment [4], -7.28%; in the experiment on Trypanosoma cruzi it was -3.81%; in experiment [5] it was 1.24%. Moreover, the Percent Effect was -3.35% in experiment [6]; 9.05% in the experiment listed under Homo sapiens; 2.15% in experiment [7]; 8.64% in [8]; -0.244% in experiment [9].

For `c1cnc(NCc2cncc3c2CCN(Cc2cccs2)C3)nc1`, the Percent Effect in [1] is -0.336%; in experiment [2], 10.7%; in [3] it was 8.51%; in experiment [4] it was -0.683%; with Trypanosoma cruzi, -7.28%; in experiment [5], 2.1%. Moreover, the Percent Effect in experiment [6] was 9.43%; in the experiment listed under Homo sapiens, 12.1%; in experiment [7], 3.19%; in experiment [8], 8.97%; in [9], -5.11%.

As to `CNS(=O)(=O)CCCN1CCCC1c1noc(C2CC2)n1` (stereo unspecified), the Percent Effect in experiment [1] is 0.851%; in experiment [2] it was -2.53%; in [3], 9.34%; in [4], -2.31%; in the experiment on Trypanosoma cruzi, -2.74%; in experiment [5], 4.56%. Also, the Percent Effect was 9.91% in experiment [6]; 10.4% in the experiment filed under Homo sapiens; 0.493% in [7]; 1.27% in experiment [8]; -7.17% in [9].

Regarding `CCc1nc(CN2CCN(C(=O)c3cnccn3)CC2)cs1`, the Percent Effect is -2.42% in experiment [1]; 5.41% in experiment [2]; -4.67% in experiment [3]; 12.2% in experiment [4]; 4.92% in the experiment with Trypanosoma cruzi; -5.73% in experiment [5]. Moreover, the Percent Effect in [6] was 15.3%; in the experiment filed under Homo sapiens, 11.6%; in experiment [7], 1.98%; in experiment [8] it was 11%; in experiment [9], -2.71%.

In the case of `CC(=O)NC1CCCN(C(=O)Nc2cnc3c(cnn3C(C)C)c2)C1` (stereo unspecified), the Percent Effect is -3.14% in experiment [1]; 16.2% in experiment [2]; 0.9% in experiment [3]; 4.02% in experiment [4]; -4.55% in the experiment with Trypanosoma cruzi; -1.29% in [5]. The Percent Effect in [6] is 12.2%; in the experiment filed under Homo sapiens, 5.99%; in experiment [7] it was 7.92%; in experiment [8], 23.2%; in experiment [9], -5.36%.

`CN(C)C(=O)c1nc2c(s1)CCN(C(=O)c1ccc(Cl)cc1)CC2`: the Percent Effect in experiment [1] was -2.69%; in experiment [2] it was 18.7%; in experiment [3], -9.31%; in [4] it was -1.54%; with Trypanosoma cruzi, 2.7%; in experiment [5], -29.6%. Besides, the Percent Effect in [6] is 10.4%; in the experiment listed under Homo sapiens it was -8.27%; in [7] it was 9.38%; in experiment [8], 30%; in experiment [9], -12.2%.
